Results on 5 compounds are retold here after PubChem BioAssay.

Experiment [1] has as its system PRMT1 (protein arginine N-methyltransferase 1). Kind of experiment: PRMT1 binders on small-molecule microarrays, primary screen, biochemical, small-molecule microarray, 635 nm fluorescence (AID 1088).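 Also: binding of Prmt1 protein to compounds spotted on small-molecule microarray slides.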 The conditions noted are these: small-molecule microarray binding, higher = more signal.
Experiment [2] in a line: yeast growth modulation, basal conditions, primary screen, YJM789 clinical isolate, OD600, 24 h (AID 1089).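 Also: growth of clinical yeast isolate S. cerevisiae YJM 789 seeded 1000 cells per well; test concentration not given here.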 The conditions noted are these: S. cerevisiae YJM789 growth, higher = more signal, called active from +8 up or from −8 down.
Experiment [3] can be described thus: fission yeast growth modulation, primary screen, strain 972, OD600, 24 h, no modulator (AID 1090).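 Also: basal condition with compound alone and no growth modifier present; test concentration not given here.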 The conditions noted are these: S. pombe 972 growth, higher = more signal, called active from +8 up or from −8 down.
Experiment [4] is described as follows: S. cerevisiae growth modulation with rapamycin, primary screen, strain BY4716, OD600, 96 h (AID 1091). Also: test concentration not given here. The conditions noted are these: higher = more signal, called active from +8 up or from −8 down.
Experiment [5] has as its target Torsin-1A-interacting protein 2 (Homo sapiens) (UniProt Q8NFQ8). As to the kind of experiment: LULL1 binders on small-molecule microarray, primary screen, cell lysate, human LULL1 lysate, 635/667 nm fluorescence (AID 1092).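 Also: probe is lysate of COS7 cells overexpressing human LULL1; score merges per-feature 667 nm fluorescence with signal-to-noise.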 The conditions noted are these: hLULL1 lysate binding, 635 nm fluorescence, higher = more signal.
Experiment [6] can be described thus: E. coli growth modulation, two-sided OD650, primary screen, E. coli filamentation project, strain DRC41, 24 h (AID 1093).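 Also: MC1000 strain lacking acrAB efflux and sulA so SOS filamentation is blocked; test concentration not given here.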 The conditions noted are these: OD650, 24 h, higher = more signal, called active from +8 up or from −8 down.
Experiment [7] is described as follows: small-molecule microarray binders of probe aLefty2, primary screen, biochemical, biotinylated probe, 635/667 nm fluorescence (AID 1094).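 Also: score merges spot fluorescence near 667 nm with spot signal-to-noise ratio.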 The conditions noted are these: higher = more signal.
Experiment [8] has as its system Noggin (protein binding on small-molecule microarray). As to the kind of experiment: Noggin binders on small-molecule microarray, primary screen, biochemical, 635/667 nm fluorescence (AID 1095).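 Also: score merges 667 nm feature fluorescence with signal to noise over triplicate slides.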 The conditions noted are these: 635 nm fluorescence, higher = more signal.
Experiment [9] concerns the target Neurogenic locus notch homolog protein 3 (Homo sapiens) (UniProt Q9UM47). Kind of experiment: NOTCH3 binders on small-molecule microarray, primary screen, biochemical, 635/667 nm fluorescence (AID 1096). The conditions noted are these: NOTCH3 binding, 635 nm fluorescence, higher = more signal.
Experiment [10] is described as follows: small-molecule microarray binders of probe aEGFR, primary screen, biochemical, biotinylated probe, 635/667 nm fluorescence (AID 1097).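 Also: probe is a biotinylated anti-EGFR antibody binding compounds printed on slides; score combines fluorescence near 667 nm and signal to noise of each spot.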 The conditions noted are these: higher = more signal.
Experiment [11] deals with Plasmodium falciparum Sir2 (PF13_0152, Sir2A). Kind of experiment: pfSir2 binders on small-molecule microarrays, primary screen, biochemical, small-molecule microarray, 635 nm fluorescence (AID 1098).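 Also: score merges spot fluorescence intensity with its signal-to-noise ratio.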 The conditions noted are these: small-molecule microarray binding, fluorescence 635 nm; higher = more signal.
Experiment [12] in a line: small-molecule microarray binders of probe aDKK1, primary screen, biochemical, biotinylated probe, 635/667 nm fluorescence (AID 1099).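 Also: score merges 667nm spot fluorescence with signal to noise across triplicate slides; reference of the scale not given here.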 The conditions noted are these: higher = more signal.
Experiment [13] in a line: small-molecule microarray binders of probe aCHRDL2, primary screen, biochemical, biotinylated probe, 635/667 nm fluorescence (AID 1100). The conditions noted are these: higher = more signal.
Experiment [14] in a line: splicing luciferase reporter signal modulators, primary screen, spliceosome inhibition project, cell-based, HEK293, splice +/- reporter (AID 1101).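 Also: HEK293 cells carrying a splicing-competent luciferase reporter gene; test concentration not given here.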 The conditions noted are these: luminescence, 24 h, higher = more signal, called active from +8 up or from −8 down. In general terms: In a reporter assay the amount or activity of a reporter protein is the signal.
Experiment [15] has as its target Fibroblast growth factor 10 (Homo sapiens) (UniProt O15520). As to the kind of experiment: FGF10 binders on small-molecule microarrays, primary screen, biochemical, small-molecule microarray, 635 nm fluorescence (AID 1102). The conditions noted are these: FGF10 binding, fluorescence 635 nm, higher = more signal.
Experiment [16] relates to glycogen synthase kinase-3 (GSK3A per assay name; protocol says GSK3B). As to the kind of experiment: GSK3 binders on small-molecule microarrays, primary screen, biochemical, small-molecule microarray, 635 nm fluorescence, GSK3A (AID 1103). Also: the record names both GSK3A and GSK3B. The conditions noted are these: small-molecule microarray binding, fluorescence 635 nm; higher = more signal.
For experiment [17], the target named is Epidermal growth factor receptor (Homo sapiens) (UniProt P00533). As to the kind of experiment: EGFR binders on small-molecule microarrays, primary screen, biochemical, small-molecule microarray, 635 nm fluorescence (AID 1104).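 Also: score merges 667 nm emission intensity with spot signal to noise over triplicate slides.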 The conditions noted are these: EGFR binding, higher = more signal.
Chain of Epidermal growth factor receptor (Homo sapiens) (P00533 whole entry, looked up): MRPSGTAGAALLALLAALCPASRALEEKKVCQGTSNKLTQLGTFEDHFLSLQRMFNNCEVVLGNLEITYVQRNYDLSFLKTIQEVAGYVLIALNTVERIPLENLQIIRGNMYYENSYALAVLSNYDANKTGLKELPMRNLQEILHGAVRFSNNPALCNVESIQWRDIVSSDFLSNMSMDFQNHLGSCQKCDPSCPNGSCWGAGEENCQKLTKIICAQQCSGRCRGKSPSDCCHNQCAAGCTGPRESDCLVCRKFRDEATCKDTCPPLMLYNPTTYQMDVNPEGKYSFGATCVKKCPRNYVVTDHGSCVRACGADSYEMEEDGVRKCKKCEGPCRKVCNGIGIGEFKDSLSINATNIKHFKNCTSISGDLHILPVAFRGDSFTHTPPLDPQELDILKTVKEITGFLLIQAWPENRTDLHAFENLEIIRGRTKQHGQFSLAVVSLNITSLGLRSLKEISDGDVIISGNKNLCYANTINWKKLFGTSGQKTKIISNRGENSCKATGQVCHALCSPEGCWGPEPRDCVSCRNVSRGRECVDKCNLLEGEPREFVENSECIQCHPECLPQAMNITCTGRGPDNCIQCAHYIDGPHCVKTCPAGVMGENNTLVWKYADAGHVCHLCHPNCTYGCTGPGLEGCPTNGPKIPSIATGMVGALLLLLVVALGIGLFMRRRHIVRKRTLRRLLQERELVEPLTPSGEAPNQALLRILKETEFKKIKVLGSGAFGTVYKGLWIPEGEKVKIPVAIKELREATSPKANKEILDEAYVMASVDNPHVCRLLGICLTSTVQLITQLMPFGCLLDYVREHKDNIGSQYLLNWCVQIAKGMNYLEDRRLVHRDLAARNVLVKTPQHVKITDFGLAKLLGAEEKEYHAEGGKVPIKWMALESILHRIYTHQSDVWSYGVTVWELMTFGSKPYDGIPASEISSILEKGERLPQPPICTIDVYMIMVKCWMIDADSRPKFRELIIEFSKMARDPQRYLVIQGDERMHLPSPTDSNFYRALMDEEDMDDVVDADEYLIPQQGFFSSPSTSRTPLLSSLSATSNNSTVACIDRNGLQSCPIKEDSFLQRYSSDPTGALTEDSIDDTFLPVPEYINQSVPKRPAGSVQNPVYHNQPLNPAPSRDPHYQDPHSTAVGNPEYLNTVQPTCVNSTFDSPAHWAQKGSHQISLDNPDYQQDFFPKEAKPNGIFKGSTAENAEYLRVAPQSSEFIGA
The target in experiment [18] is Follistatin-related protein 3 (Homo sapiens) (UniProt O95633). As to the kind of experiment: FSTL3 binders on small-molecule microarrays, primary screen, biochemical, small-molecule microarray, 635 nm fluorescence (AID 1105).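 Also: score merges emission near 667 nm and signal to noise per printed spot across three slides.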 The conditions noted are these: FSTL3 binding, higher = more signal.
Chain of Follistatin-related protein 3 (Homo sapiens) (O95633 whole entry, looked up): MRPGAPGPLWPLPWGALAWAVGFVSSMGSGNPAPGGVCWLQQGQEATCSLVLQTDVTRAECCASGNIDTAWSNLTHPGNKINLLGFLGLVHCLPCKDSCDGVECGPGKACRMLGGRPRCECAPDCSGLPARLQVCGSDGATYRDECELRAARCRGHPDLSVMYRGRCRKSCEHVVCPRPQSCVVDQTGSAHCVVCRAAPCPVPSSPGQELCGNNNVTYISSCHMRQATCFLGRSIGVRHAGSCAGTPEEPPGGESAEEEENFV
Experiment [19] deals with Dickkopf-related protein 1 (Homo sapiens) (UniProt O94907). Kind of experiment: DKK1 binders on small-molecule microarrays, primary screen, biochemical, small-molecule microarray, 635 nm fluorescence scan (AID 1106).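 Also: score merges emission near 667 nm with signal to noise over three replicate slides.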 The conditions noted are these: DKK1 binding, higher = more signal.
Chain of Dickkopf-related protein 1 (Homo sapiens) (O94907 whole entry, looked up): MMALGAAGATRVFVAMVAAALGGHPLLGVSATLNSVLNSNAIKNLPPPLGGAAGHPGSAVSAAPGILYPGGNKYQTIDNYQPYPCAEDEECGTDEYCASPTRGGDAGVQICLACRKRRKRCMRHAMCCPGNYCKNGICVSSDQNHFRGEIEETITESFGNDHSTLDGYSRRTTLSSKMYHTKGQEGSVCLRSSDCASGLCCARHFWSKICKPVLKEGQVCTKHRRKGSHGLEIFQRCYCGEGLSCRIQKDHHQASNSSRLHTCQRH
The subject of experiment [20] is Inhibin beta A chain (activin A). As to the kind of experiment: INHBA (activin A) binders on microarrays, primary screen, biochemical, small-molecule microarray, 635 nm fluorescence scan (AID 1107).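 Also: mouse activin A protein probed at 4.33 µg/mL on printed slides; score merges bound-protein fluorescence near 667 nm with spot signal-to-noise.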 The conditions noted are these: small-molecule microarray binding, higher = more signal.

The source made the active and inactive calls.

Chain of Fibroblast growth factor 10 (Homo sapiens) (O15520 whole entry, looked up): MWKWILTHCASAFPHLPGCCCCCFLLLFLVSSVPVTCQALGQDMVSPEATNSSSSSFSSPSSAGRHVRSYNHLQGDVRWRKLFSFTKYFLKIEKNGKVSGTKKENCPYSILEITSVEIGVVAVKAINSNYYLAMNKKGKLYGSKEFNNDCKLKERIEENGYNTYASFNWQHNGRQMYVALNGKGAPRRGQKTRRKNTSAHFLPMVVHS
Chain of Torsin-1A-interacting protein 2 (Homo sapiens) (Q8NFQ8 whole entry, looked up): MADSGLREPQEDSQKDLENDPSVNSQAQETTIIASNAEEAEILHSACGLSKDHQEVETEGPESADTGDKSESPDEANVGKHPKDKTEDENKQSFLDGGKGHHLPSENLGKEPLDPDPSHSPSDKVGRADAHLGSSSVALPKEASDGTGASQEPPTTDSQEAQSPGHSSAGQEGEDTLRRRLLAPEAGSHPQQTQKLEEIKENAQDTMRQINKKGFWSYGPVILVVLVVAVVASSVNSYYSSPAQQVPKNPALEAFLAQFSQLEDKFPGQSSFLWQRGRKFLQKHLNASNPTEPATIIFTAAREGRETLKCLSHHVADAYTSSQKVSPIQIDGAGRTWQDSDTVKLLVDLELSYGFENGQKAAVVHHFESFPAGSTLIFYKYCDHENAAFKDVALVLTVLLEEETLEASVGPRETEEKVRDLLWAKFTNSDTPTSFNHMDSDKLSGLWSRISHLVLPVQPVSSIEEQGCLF
Chain of Neurogenic locus notch homolog protein 3 (Homo sapiens) (Q9UM47 whole entry, looked up): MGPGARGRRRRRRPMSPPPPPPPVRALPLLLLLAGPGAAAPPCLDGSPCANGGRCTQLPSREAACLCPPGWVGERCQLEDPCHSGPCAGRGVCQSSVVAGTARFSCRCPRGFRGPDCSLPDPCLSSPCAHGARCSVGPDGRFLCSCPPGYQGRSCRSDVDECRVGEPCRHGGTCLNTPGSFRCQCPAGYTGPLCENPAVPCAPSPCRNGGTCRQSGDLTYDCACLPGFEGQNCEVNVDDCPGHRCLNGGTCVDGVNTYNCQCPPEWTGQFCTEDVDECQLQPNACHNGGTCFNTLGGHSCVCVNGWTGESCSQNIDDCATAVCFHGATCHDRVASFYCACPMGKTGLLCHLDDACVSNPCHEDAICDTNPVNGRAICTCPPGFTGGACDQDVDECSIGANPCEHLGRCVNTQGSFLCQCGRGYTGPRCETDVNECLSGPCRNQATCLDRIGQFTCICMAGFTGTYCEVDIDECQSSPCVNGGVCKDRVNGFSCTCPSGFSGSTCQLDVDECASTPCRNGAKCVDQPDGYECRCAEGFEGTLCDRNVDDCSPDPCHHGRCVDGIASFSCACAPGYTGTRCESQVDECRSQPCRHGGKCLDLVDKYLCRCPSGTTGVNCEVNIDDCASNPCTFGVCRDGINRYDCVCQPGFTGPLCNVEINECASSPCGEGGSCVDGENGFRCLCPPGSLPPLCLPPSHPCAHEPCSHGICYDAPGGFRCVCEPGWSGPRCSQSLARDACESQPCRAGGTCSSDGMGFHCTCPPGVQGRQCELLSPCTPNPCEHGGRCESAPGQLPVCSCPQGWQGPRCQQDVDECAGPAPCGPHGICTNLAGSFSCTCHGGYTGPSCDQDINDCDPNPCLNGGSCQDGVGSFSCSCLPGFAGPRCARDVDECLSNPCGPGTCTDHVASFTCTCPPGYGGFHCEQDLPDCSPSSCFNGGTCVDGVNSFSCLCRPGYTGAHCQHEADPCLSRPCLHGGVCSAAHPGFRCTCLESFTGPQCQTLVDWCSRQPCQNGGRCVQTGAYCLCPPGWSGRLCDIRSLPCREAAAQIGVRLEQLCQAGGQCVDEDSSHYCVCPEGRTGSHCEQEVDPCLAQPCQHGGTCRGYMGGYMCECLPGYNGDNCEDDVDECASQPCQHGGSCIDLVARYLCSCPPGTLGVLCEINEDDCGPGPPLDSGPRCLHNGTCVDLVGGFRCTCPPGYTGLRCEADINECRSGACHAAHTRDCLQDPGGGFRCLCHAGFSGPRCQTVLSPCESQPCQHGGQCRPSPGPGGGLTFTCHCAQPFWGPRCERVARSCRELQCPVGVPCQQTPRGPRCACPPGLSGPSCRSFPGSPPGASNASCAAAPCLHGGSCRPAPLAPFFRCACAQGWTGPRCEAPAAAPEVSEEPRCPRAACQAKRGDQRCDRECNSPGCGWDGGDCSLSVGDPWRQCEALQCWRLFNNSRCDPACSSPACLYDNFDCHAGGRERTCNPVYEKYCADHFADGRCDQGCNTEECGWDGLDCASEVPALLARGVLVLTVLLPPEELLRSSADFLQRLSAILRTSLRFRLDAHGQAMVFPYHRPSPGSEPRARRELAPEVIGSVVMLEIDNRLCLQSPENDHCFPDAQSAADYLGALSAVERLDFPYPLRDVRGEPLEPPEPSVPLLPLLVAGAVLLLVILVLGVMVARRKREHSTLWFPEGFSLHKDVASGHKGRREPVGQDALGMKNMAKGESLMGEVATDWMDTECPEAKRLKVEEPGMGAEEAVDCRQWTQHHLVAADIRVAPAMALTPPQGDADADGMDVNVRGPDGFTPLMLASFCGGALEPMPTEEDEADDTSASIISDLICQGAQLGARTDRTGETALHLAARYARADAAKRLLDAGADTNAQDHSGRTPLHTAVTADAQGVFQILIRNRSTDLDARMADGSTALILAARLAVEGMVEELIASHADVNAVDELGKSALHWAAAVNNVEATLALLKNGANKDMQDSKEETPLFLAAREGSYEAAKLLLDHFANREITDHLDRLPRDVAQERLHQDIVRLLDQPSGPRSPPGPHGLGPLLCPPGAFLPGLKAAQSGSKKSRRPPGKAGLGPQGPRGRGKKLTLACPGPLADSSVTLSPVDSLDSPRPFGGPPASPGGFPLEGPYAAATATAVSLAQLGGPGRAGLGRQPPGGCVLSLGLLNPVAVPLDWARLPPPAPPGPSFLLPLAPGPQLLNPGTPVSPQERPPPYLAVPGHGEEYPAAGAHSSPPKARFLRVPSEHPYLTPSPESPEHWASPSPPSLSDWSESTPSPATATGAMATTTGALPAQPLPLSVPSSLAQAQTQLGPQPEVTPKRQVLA

For `CC(=O)NCCCC[C@@H]1NC(=O)[C@H]2C[C@@H](C(=O)NCCCCCCN(C)C)[C@@H](c3cccc(OCCO)c3)N2C1=O`, the composite z-score worked out at 1.53 in experiment [1]; 3.07 in experiment [5]; 0.536 in experiment [7]; 1.87 in experiment [8]; 1.02 in experiment [9]; 0.539 in experiment [10]. Further, the composite z-score in [11] was 1.5; in [12], 0.822; in experiment [13], 0.649; in [15] it was 1.39; in [16], 1.36; in [17] it was 1.64. Moreover, the composite z-score worked out at 1.1 in experiment [18], 1.77 in experiment [19] and 0.298 in [20]. For the same compound, the z-score was -1.05 (inactive) in experiment [2]; -0.36 (inactive) in experiment [3]; -0.391 (inactive) in experiment [4]; 0.0161 (inactive) in experiment [6]; 0.567 (inactive) in [14].

Regarding `CO[C@H]1COC(=O)CC=C[C@H](C)[C@@H](OC)COC(=O)[C@H](Cc2ccccc2)NC(=O)CC=C[C@@H]1C`, the composite z-score in [1] is 0.942; in [5] it was -1.22; in [7], -0.298; in experiment [8], 1.68; in experiment [9], 0.0612; in experiment [10] it was -0.172. Further, the composite z-score in [11] is 1.49; in experiment [12] it was -1.1; in experiment [13], -1.86; in experiment [15], -0.0885; in experiment [16], 0.344; in experiment [17], 0.514. In addition, the composite z-score in [18] turned out to be 1.22; in [19], 1.96; in experiment [20], 1.72. Besides, the z-score in experiment [2] is 0.37 (inactive); in experiment [3] it was -0.623 (inactive); in [4], 0.725 (inactive); in experiment [6], -0.145 (inactive); in [14], -1.34 (inactive).

As for `CCC#CCN(Cc1ccccc1Br)[C@H](/C=C/c1ccccc1)[C@@H](O)Cc1ccccc1`, the composite z-score was -0.394 in experiment [1]; 1.22 in experiment [5]; 0.136 in experiment [7]; -1.78 in experiment [8]; -1.11 in experiment [9]; -0.458 in experiment [10]. Besides, the composite z-score in experiment [11] was 0.193; in experiment [12] it was 0.0099; in experiment [13] it was 1.28; in [15], -0.89; in [16] it was -0.688; in experiment [17] it was -1.53. Also, the values for the composite z-score in experiment [18], in [19] and in [20] were -1.81, -1.6 and 1.05, respectively. For the same compound, the z-score in [2] is 0.629 (inactive); in experiment [3] it was 0.266 (inactive); in [4], 1.12 (inactive); in [6], 0.567 (inactive); in experiment [14] it was -1.89 (inactive).

As to `CCC(=O)[C@]12O[C@@]3([C@@H]4C(=O)OCC[C@@H]41)N(CC)C(C)=C(C(=O)OC)[C@@H](c1ccccc1)N3C2=O`, the composite z-score was -0.486 in experiment [1]; 0.155 in [5]; -0.0928 in experiment [7]; 0.152 in [8]; -0.37 in experiment [9]; -0.0818 in experiment [10]. The composite z-score in [11] was -0.155; in experiment [12] it was -0.41; in experiment [13] it was -0.87; in [15] it was 0.162; in experiment [16], 0.0495; in experiment [17] it was 0.0064. Further, the composite z-score in experiment [18] came out at 0.599; in [19] it was 0.817; in [20] it was 1.7. Further, the z-score was -1.62 (inactive) in experiment [2]; -1.89 (inactive) in experiment [3]; -0.153 (inactive) in experiment [4]; 0.421 (inactive) in experiment [6]; -1.9 (inactive) in experiment [14].

Consider `CO[C@@H]1COC(=O)[C@@H]2CCCN2C(=O)CC=C[C@@H](C)[C@H](OC)COC(=O)[C@@H]2CCCN2C(=O)CC=C[C@H]1C`, for which the composite z-score in experiment [1] is 1.11; in experiment [5] it was -0.522; in experiment [7], -0.166; in [8] it was 1.14; in [9], -0.325; in experiment [10] it was -0.0332. Further, the composite z-score is 1.29 in experiment [11]; -0.875 in experiment [12]; -1.33 in experiment [13]; 0.546 in experiment [15]; 0.171 in [16]; 0.992 in experiment [17]. In addition, the composite z-score stood at 1.19 in experiment [18], 1.27 in experiment [19] and 1.43 in experiment [20]. Further, the z-score was -0.0171 (inactive) in experiment [2]; -1.05 (inactive) in [3]; -0.258 (inactive) in experiment [4]; 1.1 (inactive) in experiment [6]; -0.481 (inactive) in experiment [14].
